# tim23-1 inh: growth inhibitors of tim23-1 mutant yeast; S. cerevisiae tim23-1 growth, BacTiter-Glo luminescence, 24 h; inhibition, % at 20 µM; actives 1.3% (n = 330,000);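 active = growth inhibition of the mutant yeast at or above 50%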;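 also: temperature-sensitive mutant grown at 25 °C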
# V-ATPase pH: regulators of yeast V-ATPase proton transport | S. cerevisiae, pHLuorin cytosolic pH fluorescence | response, % at 10 µM | actives 0.37% (n = 350,000) | AID 504577; in the data active = response mostly above about 7.3%, no sharp cut-off; inactive = mostly below about 5.4%; also: actives read high
# tim10-1 inh: tim10-1 yeast growth inhibition; S. cerevisiae tim10-1 ts strain growth, BacTiter-Glo, 24 h; inhibition, % at 20 µM; actives 2.2% (n = 330,000);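 active = inhibition of at least 40%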;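 also: mutant grown at 25 °C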
# TIM10 inh: growth inhibitors of TIM10 yeast strain; AID 463195; inhibition, % at 10 µM; actives 1.4% (n = 330,000); S. cerevisiae TIM10 strain growth, BacTiter-Glo luminescence, 24 h;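 active = inhibition of 40% or more at the single tested concentration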;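 also: wild-type TIM10 isogenic control strain grown at permissive 25 °C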
# PfHsp90 set2: growth inhibition of yeast expressing Plasmodium Hsp90; S. cerevisiae expressing PfHsp90, BacTiter-Glo ATP, 48 h; yeast lacking PDR1 and PDR3 efflux regulators; inhibition, % at 9.4 µM; actives 0.32% (n = 310,000); AID 504621;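 active = every replicate shows inhibition above about 80%, whatever the replicate mean, limit read from the data; inconclusive = mean inhibition reaches the set limit but some replicate falls short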
# tim10-1 confirm: confirmation of tim10-1 mutant yeast growth inhibitors | actives 56% (n = 7,400) | shares compounds with tim10-1 inh | S. cerevisiae tim10-1 ts strain growth, BacTiter-Glo, 24 h | AID 463213 | inhibition, % at 20 µM;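 active = inhibition of yeast growth at or above a set limit in either of two repeat tests at 20 µM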;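 also: tim10-1 mutant grown at permissive 25 °C to find synthetic lethal compounds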
# TIM10 conf: TIM10 yeast growth inhibition, confirmed. S. cerevisiae tim10 strain growth, BacTiter-Glo luminescence, 24 h. inhibition, % at 10 µM. AID 463215. actives 63% (n = 4,600). shares compounds with TIM10 inh;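 active = inhibition of yeast growth at or above a set limit in either of two replicates at 10 µM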; also: this counterscreen used the strain with wild-type TIM10
# Numbers stand for hits; . = inactive; ? = inconclusive; / = no result given. In the library only some 3.7% were active in any assay of this set; here they are far more common.
SMILES,tim23-1 inh,V-ATPase pH,tim10-1 inh,TIM10 inh,PfHsp90 set2,tim10-1 confirm,TIM10 conf
CCOc1ccc2nc3ccc4[nH]onc4c3c2c1,.,.,42,48,.,53,53
CCCCC[C@@H](/C=C/C1C(=O)C=C[C@H]1C/C=C\CCCC(=O)OC)OC(C)=O (some centres not stated),/,.,/,/,.,/,/
CN(C)C(=O)COC(=O)c1ccccc1Nc1ccc(SC(F)F)cc1,.,.,.,.,.,/,/
CNC(=S)N=Nc1c(O)[nH]c2ccccc12,/,.,/,/,.,/,/
CCN(C(=O)COC(=O)c1cc2ccccc2cc1OC)c1c(N)n(Cc2ccccc2)c(=O)[nH]c1=O,/,.,/,/,/,/,/
O=C1C(Cl)=C(Nc2ccc(O)cc2)C(=O)c2ccccc21,.,.,49,45,.,45,51
COC(=O)c1ccc2[nH]c(C3(O)CCCCC3)c(C)c2c1,.,.,.,.,.,/,/
Cc1ccc(C)n1N1C(=O)/C(=C\c2ccc(Cl)cc2)SC1=S,.,.,69,63,.,61,64
COCc1cccc(C2=CC(=O)C[C@H](c3ccc(OC)cc3)C2)c1,.,.,.,.,.,/,/
Cc1nn(CC(=O)N2CCN(c3cccc(C(F)(F)F)c3)CC2)c(=O)c2cccn12,.,.,.,.,.,/,/
CN1OC[C@@H]2CN[C@H](c3ccc(-c4cc5ccccc5o4)cc3)C[C@@H]21,/,.,/,/,/,/,/
COc1cc2c(cc1NC(=O)c1ccncc1)oc1ccccc12,.,.,46,42,.,.,47
N#C/C(=C\c1ccc(O)cc1)C(=O)NCc1ccccc1,.,.,.,.,.,/,/
COc1ccccc1N1CCN(C(=O)c2sc3nc(-c4ccc(F)cc4)cn3c2C)CC1,.,.,66,.,.,58,51
CC(=O)Oc1ccc(-c2ccc(C(=O)OCC(=O)N(C)CC(=O)Nc3ccccc3Cl)cc2)cc1,.,.,.,.,.,/,/
Cc1ccc(NC2=C/C(=N\S(=O)(=O)c3cccs3)c3ccccc3C2=O)c(C)c1,.,.,74,60,.,49,.
COC(=O)c1sc(NC(=O)c2c(F)cccc2F)c(C#N)c1C,.,.,45,41,/,38,.
COc1cc(/C=N/N(C)c2ccccc2)cc(Cl)c1O,.,.,48,40,.,.,.
Cc1nn(C)c(C)c1S(=O)(=O)N(CC(=O)Nc1nccs1)c1ccc(C(C)C)cc1,.,.,.,.,.,/,/
CCCCN(C(=O)CSCC(=O)Nc1ccc(OC)cc1)c1c(N)n(CC(C)C)c(=O)[nH]c1=O,/,.,/,/,.,/,/
CC1CN(S(=O)(=O)c2ccc(C(=O)N(CCCN(C)C)c3nc4cc5c(cc4s3)OCCO5)cc2)CC(C)O1 (configuration not stated),.,.,54,44,.,52,45
CCCCC(CC)C(=O)Nc1ncc([N+](=O)[O-])s1 (configuration not stated),.,.,61,49,.,62,.
Cc1cc(C(F)F)n2nc(C(=O)Nc3ccccc3F)nc2n1,.,.,.,64,.,/,.
CCc1ccc(-c2cn(C3CCCCC3)c(=S)[nH]2)cc1,.,.,45,53,.,46,56
c1ccc(OCCSc2nc3ccccc3[nH]2)cc1,.,.,.,.,.,/,/
SMILES,tim23-1 inh,V-ATPase pH,tim10-1 inh,TIM10 inh,PfHsp90 set2,tim10-1 confirm,TIM10 conf
CC(/C=N/n1c(C2CCCCC2)n[nH]c1=S)=C\c1ccccc1,.,.,48,49,.,.,31
Oc1ccc(/C=N/NC(=S)NC2CC3CCC2C3)cc1 (configuration not stated),.,.,42,58,.,.,.
O=C(NC12CC3CC(CC(C3)C1)C2)c1ccccc1O,.,.,50,49,.,51,48
COc1cc(C2=NOC(C(=O)N3CCCCCC3)C2)cc(OC)c1OC (configuration not stated),.,.,.,.,.,/,/
CN=C1S/C(=C\c2ccc(O)c(OC)c2)C(=O)N1C,.,.,.,.,/,/,/
CC(=O)Nc1ccc(N=Cc2c(O)ccc3ccccc23)cc1,.,.,.,.,.,/,/
Cc1ccccc1CS(=O)(=O)c1nnc([C@H](CC(C)C)NC(=O)OC(C)(C)C)o1,.,.,65,57,?,48,49
Cn1c2ccccc2c(=O)c2c(=O)n(C3CCCCCC3)c(C3CCCCC3)nc21,/,.,/,/,.,/,/
CCCc1[nH]nc2c1C(c1ccsc1)C(C#N)=C(N)O2 (configuration not stated),.,.,47,46,.,.,.
O=C(NCCc1ccccc1)C(c1cccs1)N(C(=O)c1csnn1)C1CC1 (configuration not stated),.,.,.,.,.,/,/
CC(C)Oc1cc(C(=O)NC2CCCCC2)c2ccccc2n1,.,.,.,.,.,/,/
CCC(=O)Nc1ccc(N2CCCCC2)c(C(=O)Nc2ccccc2C)c1,.,.,41,40,.,.,38
CC(OC(=O)C1CC1)C(=O)Nc1cc(Cl)cc(Cl)c1 (configuration not stated),.,.,.,.,.,/,/
CN(C)CC(C(=O)c1ccccc1)c1ccccc1 (configuration not stated),.,.,50,51,.,57,60
CCC1CCCCN1S(=O)(=O)c1ccc(C(=O)N(CCCN(C)C)c2nc3cc4c(cc3s2)OCO4)cc1 (configuration not stated),.,.,46,50,.,34,33
COC(=O)C1CCN(C(=O)c2sc3nc(-c4ccccc4)cn3c2C)CC1,.,.,48,43,/,38,.
O=C(C1CCN(c2nc(-c3ccccc3)nc3c2CCC3)CC1)N1CCCC1,.,.,.,.,.,/,/
C=CCc1cccc(/C=N/NC(=O)c2ccccc2OC)c1O,.,.,49,57,.,31,38
CN1/C(=C\C(=S)NC(=O)c2ccccc2Cl)C(C)(C)c2ccccc21,.,.,.,40,.,/,.
Cc1cccc(NC(=S)N/N=C(\c2ccccc2)C(C)C)c1,.,.,.,54,.,/,40
OCCCn1c(C2CCCN2c2nc(-c3ccc(Cl)cc3)cs2)nc2cc(Cl)c(Cl)cc21 (configuration not stated),.,.,.,.,.,/,/
COc1cc(C2=NOC(C(=O)N3CCN(c4ccc(F)cc4)CC3)C2)cc(OC)c1OC (configuration not stated),.,.,41,46,.,40,40
COc1ccc(Nc2nc(-c3ccc4c(c3)NC(=O)CO4)cs2)cc1,.,.,.,46,.,31,46
Cc1ccc2cccc(NC(=S)NC(=O)c3ccccc3)c2n1,.,.,43,42,/,31,43
Cc1cccc(C)c1OCC(=O)Nc1ccccc1N1CCCCC1,.,.,.,.,.,/,/
Oc1ccccc1/C=N/Nc1cccc2cccnc12,.,/,41,50,/,37,35

# Bioassay records deposited in PubChem by several laboratories.
